The panel holds about 79,000 compounds, 15% with a hit somewhere; the sample as a whole holds those more often. A number with no mark means an inactive call. Calls of active or inactive are those of the source. Cut-off read from the data, not from the text of the source: active = growth inhibition above about 70%; inactive = the rest.
experiment: NCI Yeast Anticancer Drug Screen. Data for the mec2-1 strain (AID 157); conditions: S. cerevisiae mec2-1 strain, at 50.0 µM, stronger effect = higher value
In short: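 Vehicle-treated cultures served as reference for growth inhibition of compound-exposed mec2-1 yeast.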

| Structure (SMILES) | growth inhibition |
| --- | --- |
| O=C1C(N=Nc2ccccc2)=C(O)C2C3C=CC(C3)C12 (stereo not drawn) | 98.5% (active) |
| CC1CCCC(C(O)(C(=O)O)C2CCCC(C)C2)C1 (stereo not drawn) | 43% |
| Cc1c(Cl)ccc2c1NC(=O)C2(O)CC(=O)c1ccc(Cl)cc1 (stereo not drawn) | 99% (active) |
| Cc1cc2c(=O)[nH]c(N)nc2nc1C | -17.5% |
| C=C1C(=O)O[C@@H]2C[C@@]3(C)CCC[C@H](C)C3=C[C@H]12 | 67.2% |
| CCC(=NCCCCCCN=C(CC)c1cc(C)cc([N+](=O)[O-])c1O)c1cc(C)cc([N+](=O)[O-])c1O.[Fe] | 72.3% (active) |
| CCCCN(CCCC)CC(O)c1cc(-c2ccc(Cl)cc2)nc2c(Cl)cccc12 (stereo not drawn) | 99.5% (active) |
| COc1ccc2c(c1)CC/C(=C\c1ccc(OCCN(C)C)cc1)C2=O | 48.8% |
| CCOC(=O)c1cc2c(nc1NCc1ccc(OC)c(OC)c1)/C(=C/c1ccccc1)CCCC2 | 88.8% (active) |
| CSCS(=O)C[C@H](CO)NC(=O)/C=C/c1c(C)[nH]c(=O)[nH]c1=O (stereo partly drawn) | 78.6% (active) |
| CCOC(=O)c1c(N)sc2c1CCCCC2 | 45.4% |
| Cc1cc(N)c(C)c2c1[nH]c1ccc(Br)cc12 | 42.1% |
| N=C(N)Sc1ccc([N+](=O)[O-])cc1Cl | 86.8% (active) |
| COc1c(OC)c(C2(O)C(=O)N(C)c3ccccc32)c(OC)c(OC)c1C1(O)C(=O)N(C)c2ccccc21 (stereo not drawn) | 3.9% |
| Fc1cccc(NC(=S)SCc2ccc(Cl)cc2)c1 | 99.7% (active) |
| Cc1ccc(/C=N/NS(=O)(=O)c2ccccc2)c(C)c1 | 18.9% |
| CCCCCCCCCCCCNC(=O)C[n+]1cccc(C(=O)N(C)C)c1 | 58% |
| CN(C)C(=S)/N=c1\ss/c(=N\S(=O)(=O)c2ccccc2)n1-c1ccccc1 | 51.9% |
| O=C(NCCCl)Nc1c2ccccc2nc2ccccc12 | 41% |
| COc1ccccc1NC(=O)/C(=C/c1ccccc1)C(C)=O | -3.05% |

| Structure (SMILES) | growth inhibition |
| --- | --- |
| Oc1[nH]c2ccccc2c1N=NC(=S)NCc1ccccn1 | 86.3% (active) |
| c1cc2c(cc1CCCCCCCCCCc1ccc3c(c1)CCC3)CCC2 | 3.85% |
| C=Cc1ccccc1C1(O)C=CC(OC)(OC)C=C1 | 7.1% |
| CN(C)CC1CCc2c(ccc3ccccc23)C1=O (stereo not drawn) | 66.8% |
| CCCCC(C)(C)OC(=O)Nc1ccc(Br)cc1 | 86.2% (active) |
| O=C(Nc1ccc(F)c(Cl)c1)Oc1ccc(Br)cc1Br | 56.8% |
| CCO/C=C1\N=C(C(O)(c2ccc(Cl)cc2)c2ccc(Cl)cc2)OC1=O | 16% |
| O=C1c2ccccc2C(O)(c2ccccc2)c2c(Cl)cccc21 (stereo not drawn) | 90.7% (active) |
| Nc1ccccc1-c1nc2c(ccc3ccccc32)[nH]1 | 4.6% |
| CCCCCCCCCCCCCCNCCN | 91% (active) |
| CC(C)CCCC(C)C1CCC2C3CC=C4OC(=O)CCC4(C)C3CCC12C (stereo not drawn) | 91.8% (active) |
| CC(Br)C(=O)c1ccc2cc(Cl)c3ccccc3c2c1 (stereo not drawn) | 31.4% |
| N#CSc1ccc2nc(NCO)sc2c1 | 99.3% (active) |
| c1ccc2c3[nH]c(c2c1)=Nc1ccc(cc1)-c1nc2ccc(cc2o1)N=c1[nH]c(c2ccccc12)=Nc1ccc2nc(oc2c1)-c1ccc(cc1)N=3 | 84.8% (active) |
| CCOc1ccc2nc(NC(=O)c3c/c(=N\NC(=O)C[N+](C)(C)C)c4ccc(O)cc4o3)sc2c1 | 99.6% (active) |
| C[C@@H]1CC=C[C@@H](NC(=O)OCc2ccccc2)[C@H]1C=O | -7.1% |
| O=C(/C=C/c1cccc([N+](=O)[O-])c1)CCl | 99.6% (active) |
| CCC[CH2][Sn]([CH2]CCC)([O]C(=O)c1cccc(F)c1F)[O]C(=O)c1cccc(F)c1F | 88% (active) |
| O=C(O)CCC(=O)NNc1ccccc1 | 85.9% (active) |

experiment: NCI Yeast Anticancer Drug Screen. Data for the sgs1 mgt1 strain (AID 161);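 note: 0% = growth of cultures given vehicle only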; conditions: S. cerevisiae sgs1 mgt1 strain, at 5.0 µM (retest, dose inferred, filed as 0.5), stronger effect = higher value
In short: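 Read-out: growth inhibition vs vehicle controls. Cells: mutant yeast strain deficient in DNA damage repair.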

| Structure (SMILES) | growth inhibition |
| --- | --- |
| O=C1C(N=Nc2ccccc2)=C(O)C2C3C=CC(C3)C12 (stereo not drawn) | 2% |
| CC1CCCC(C(O)(C(=O)O)C2CCCC(C)C2)C1 (stereo not drawn) | 8% |
| Cc1c(Cl)ccc2c1NC(=O)C2(O)CC(=O)c1ccc(Cl)cc1 (stereo not drawn) | 31% |
| Cc1cc2c(=O)[nH]c(N)nc2nc1C | -13% |
| C=C1C(=O)O[C@@H]2C[C@@]3(C)CCC[C@H](C)C3=C[C@H]12 | 24% |
| CCC(=NCCCCCCN=C(CC)c1cc(C)cc([N+](=O)[O-])c1O)c1cc(C)cc([N+](=O)[O-])c1O.[Fe] | 11% |
| CCCCN(CCCC)CC(O)c1cc(-c2ccc(Cl)cc2)nc2c(Cl)cccc12 (stereo not drawn) | 1% |
| COc1ccc2c(c1)CC/C(=C\c1ccc(OCCN(C)C)cc1)C2=O | 8% |
| CCOC(=O)c1cc2c(nc1NCc1ccc(OC)c(OC)c1)/C(=C/c1ccccc1)CCCC2 | 47% |
| CSCS(=O)C[C@H](CO)NC(=O)/C=C/c1c(C)[nH]c(=O)[nH]c1=O (stereo partly drawn) | 25% |
| CCOC(=O)c1c(N)sc2c1CCCCC2 | -63% |
| Cc1cc(N)c(C)c2c1[nH]c1ccc(Br)cc12 | -6% |
| N=C(N)Sc1ccc([N+](=O)[O-])cc1Cl | 56% |
| COc1c(OC)c(C2(O)C(=O)N(C)c3ccccc32)c(OC)c(OC)c1C1(O)C(=O)N(C)c2ccccc21 (stereo not drawn) | -3% |
| Fc1cccc(NC(=S)SCc2ccc(Cl)cc2)c1 | 12% |
| Cc1ccc(/C=N/NS(=O)(=O)c2ccccc2)c(C)c1 | 1% |
| CCCCCCCCCCCCNC(=O)C[n+]1cccc(C(=O)N(C)C)c1 | -17% |
| CN(C)C(=S)/N=c1\ss/c(=N\S(=O)(=O)c2ccccc2)n1-c1ccccc1 | -2% |
| O=C(NCCCl)Nc1c2ccccc2nc2ccccc12 | 4% |
| COc1ccccc1NC(=O)/C(=C/c1ccccc1)C(C)=O | 11% |

| Structure (SMILES) | growth inhibition |
| --- | --- |
| Oc1[nH]c2ccccc2c1N=NC(=S)NCc1ccccn1 | 22% |
| c1cc2c(cc1CCCCCCCCCCc1ccc3c(c1)CCC3)CCC2 | 9% |
| C=Cc1ccccc1C1(O)C=CC(OC)(OC)C=C1 | 12% |
| CN(C)CC1CCc2c(ccc3ccccc23)C1=O (stereo not drawn) | 29% |
| CCCCC(C)(C)OC(=O)Nc1ccc(Br)cc1 | -8% |
| O=C(Nc1ccc(F)c(Cl)c1)Oc1ccc(Br)cc1Br | -2% |
| CCO/C=C1\N=C(C(O)(c2ccc(Cl)cc2)c2ccc(Cl)cc2)OC1=O | -2% |
| O=C1c2ccccc2C(O)(c2ccccc2)c2c(Cl)cccc21 (stereo not drawn) | 0% |
| Nc1ccccc1-c1nc2c(ccc3ccccc32)[nH]1 | -16% |
| CCCCCCCCCCCCCCNCCN | 53% |
| CC(C)CCCC(C)C1CCC2C3CC=C4OC(=O)CCC4(C)C3CCC12C (stereo not drawn) | -35% |
| CC(Br)C(=O)c1ccc2cc(Cl)c3ccccc3c2c1 (stereo not drawn) | 7% |
| N#CSc1ccc2nc(NCO)sc2c1 | 18% |
| c1ccc2c3[nH]c(c2c1)=Nc1ccc(cc1)-c1nc2ccc(cc2o1)N=c1[nH]c(c2ccccc12)=Nc1ccc2nc(oc2c1)-c1ccc(cc1)N=3 | 30% |
| CCOc1ccc2nc(NC(=O)c3c/c(=N\NC(=O)C[N+](C)(C)C)c4ccc(O)cc4o3)sc2c1 | 33% |
| C[C@@H]1CC=C[C@@H](NC(=O)OCc2ccccc2)[C@H]1C=O | -2% |
| O=C(/C=C/c1cccc([N+](=O)[O-])c1)CCl | 13% |
| CCC[CH2][Sn]([CH2]CCC)([O]C(=O)c1cccc(F)c1F)[O]C(=O)c1cccc(F)c1F | 78% (active) |
| O=C(O)CCC(=O)NNc1ccccc1 | 12% |

Source: PubChem BioAssay (NCI)
